PubChem BioAssay AID1159580 (chemical genetic matrix, 2015)
The campaign covered roughly 5,500 compounds. About 2,000 (36%) were called active. Roughly 18% stayed inconclusive and do not appear here. No stated cut-off is given here; in the data, active means normalized growth mostly below about 0.91 (no sharp cut-off); inconclusive means no clear call, values can overlap the other calls; inactive means mostly above about 0.92. The list shows a part of the results.

Experiment: chemical genetic growth profiling, strain panel (AID 1159580);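 further: tested at 20 µM; growth read once vehicle control cultures reached saturation at 30 °C; 1 = growth at the plate median or of vehicle wells; lower values mean less growth of the strain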
Conditions: growth OD

Measured: normalized growth

O=c1[nH]c(=O)n(C2C[C@H](O)[C@@H](CO)O2)cc1C(F)(F)F (stereo partly specified)
inactive: S. cerevisiae deletion strains, locus YKL009W, strain mrt4, hits give low values 0.981 | S. cerevisiae deletion strains, locus YKL068W, hits give low values 0.978 | S. cerevisiae deletion strains, locus YKL085W, strain MDH1 (second series), hits give low values 0.974 | S. cerevisiae deletion strains, locus YKL085W, strain MDH1, hits give low values 0.974 | S. cerevisiae deletion strains, locus YKL160W, strain elf1, hits give low values 0.954 | S. cerevisiae deletion strains, locus YKL190W, strain CNB1, hits give low values 0.996 | S. cerevisiae deletion strains, locus YKR001C, strain vps1, hits give low values 0.982 | S. cerevisiae deletion strains, locus YKR026C, strain gcn3, hits give low values 0.973 | S. cerevisiae deletion strains, locus YKR091W, strain srl3, hits give low values 0.96 | S. cerevisiae deletion strains, locus YLL001W, strain dnm1, hits give low values 0.994 | S. cerevisiae deletion strains, locus YLL026W, hits give low values 0.962 | S. cerevisiae deletion strains, locus YLL041C, strain sdh2, hits give low values 0.954 | S. cerevisiae deletion strains, locus YLR027C, strain aat2, hits give low values 0.965 | S. cerevisiae deletion strains, locus YLR039C, strain RIC1, hits give low values 0.934 | S. cerevisiae deletion strains, locus YLR058C, strain SHM2, hits give low values 0.968 | S. cerevisiae deletion strains, locus YLR102C, strain apc9, hits give low values 0.98 | S. cerevisiae deletion strains, locus YLR113W, strain HOG1, hits give low values 0.996 | S. cerevisiae deletion strains, locus YLR221C, strain rsa3, hits give low values 0.988 | S. cerevisiae deletion strains, locus YLR258W, strain gsy2, hits give low values 0.965 | S. cerevisiae deletion strains, locus YLR262C, strain YPT6 (second series), hits give low values 0.936 | S. cerevisiae deletion strains, locus YLR262C, strain YPT6, hits give low values 0.955 | S. cerevisiae deletion strains, locus YLR268W, strain sec22, hits give low values 0.962 | S. cerevisiae deletion strains, locus YLR320W, strain mms22, hits give low values 1 | S. cerevisiae deletion strains, locus YLR330W, strain CHS5, hits give low values 0.988 | S. cerevisiae deletion strains, locus YLR342W, strain FKS1 (second series), hits give low values 1 | S. cerevisiae deletion strains, locus YLR342W, strain FKS1, hits give low values 0.966 | S. cerevisiae deletion strains, locus YLR357W, strain rsc2, hits give low values 0.981 | S. cerevisiae deletion strains, locus YLR370C, strain arc18, hits give low values 0.947 | S. cerevisiae deletion strains, locus YLR371W, strain rom2, hits give low values 0.97 | S. cerevisiae deletion strains, locus YLR384C, strain iki3, hits give low values 0.952 | S. cerevisiae deletion strains, locus YLR418C, strain cdc73, hits give low values 0.975 | S. cerevisiae deletion strains, locus YML016C, strain PPZ1, hits give low values 0.993 | S. cerevisiae deletion strains, locus YML032C, strain rad52, hits give low values 0.979 | S. cerevisiae deletion strains, locus YML120C, strain ndi1, hits give low values 0.992 | S. cerevisiae deletion strains, locus YML124C, strain tub3, hits give low values 0.972 | S. cerevisiae deletion strains, locus YMR058W, strain fet3, hits give low values 0.952 | S. cerevisiae deletion strains, locus YMR078C, strain ctf18, hits give low values 0.972 | S. cerevisiae deletion strains, locus YMR125W, strain sto1, hits give low values 0.95 | S. cerevisiae deletion strains, locus YMR129W, hits give low values 0.967 | S. cerevisiae deletion strains, locus YMR205C, strain PFK2, hits give low values 0.983 | S. cerevisiae deletion strains, locus YMR223W, strain ubp8, hits give low values 0.988 | S. cerevisiae deletion strains, locus YMR231W, strain pep5, hits give low values 0.981 | S. cerevisiae deletion strains, locus YMR263W, strain SAP30, hits give low values 1 | S. cerevisiae deletion strains, locus YMR307W, strain GAS1, hits give low values 0.978 | S. cerevisiae deletion strains, locus YNL067W, strain RPL9B, hits give low values 0.992 | S. cerevisiae deletion strains, locus YNL071W, strain lat1, hits give low values 1 | S. cerevisiae deletion strains, locus YNL128W, strain TEP1, hits give low values 0.976 | S. cerevisiae deletion strains, locus YNL153C, strain GIM3, hits give low values 0.992 | S. cerevisiae deletion strains, locus YNL183C, strain NPR1, hits give low values 0.966 | S. cerevisiae deletion strains, locus YNL209W, strain ssb2, hits give low values 0.961 | S. cerevisiae deletion strains, locus YNL233W, strain BNI4, hits give low values 0.978 | S. cerevisiae deletion strains, locus YNL248C, strain rpa49, hits give low values 0.926 | S. cerevisiae deletion strains, locus YNL250W, strain rad50, hits give low values 0.951 | S. cerevisiae deletion strains, locus YNL271C, strain bni1, hits give low values 0.983 | S. cerevisiae deletion strains, locus YNL298W, strain CLA4, hits give low values 0.971 | S. cerevisiae deletion strains, locus YNL307C, strain MCK1, hits give low values 0.972 | S. cerevisiae deletion strains, locus YNL322C, strain KRE1 (second series), hits give low values 0.935 | S. cerevisiae deletion strains, locus YNL322C, strain KRE1, hits give low values 0.989 | S. cerevisiae deletion strains, locus YNR049C, strain mso1, hits give low values 0.957 | S. cerevisiae deletion strains, locus YNR052C, strain pop2, hits give low values 0.992 | S. cerevisiae deletion strains, locus YOL006C, strain TOP1, hits give low values 0.969 | S. cerevisiae deletion strains, locus YOL012C, strain htz1 0.749 | S. cerevisiae deletion strains, locus YOL147C, strain pex11, hits give low values 0.974 | S. cerevisiae deletion strains, locus YOR001W, strain rrp6, hits give low values 0.99 | S. cerevisiae deletion strains, locus YOR061W, strain CKA2, hits give low values 0.987 | S. cerevisiae deletion strains, locus YOR069W, strain VPS5, hits give low values 0.983 | S. cerevisiae deletion strains, locus YOR070C, strain gyp1, hits give low values 0.977 | S. cerevisiae deletion strains, locus YOR080W, strain dia2, hits give low values 0.96 | S. cerevisiae deletion strains, locus YOR083W, strain WHI5, hits give low values 0.917 | S. cerevisiae deletion strains, locus YOR106W, strain vam3, hits give low values 0.95 | S. cerevisiae deletion strains, locus YOR136W, strain idh2, hits give low values 0.978 | S. cerevisiae deletion strains, locus YOR144C, strain elg1, hits give low values 0.97 | S. cerevisiae deletion strains, locus YOR184W, strain ser1, hits give low values 0.983 | S. cerevisiae deletion strains, locus YOR231W, strain MKK1, hits give low values 0.992 | S. cerevisiae deletion strains, locus YOR265W, strain rbl2, hits give low values 0.971 | S. cerevisiae deletion strains, locus YOR270C, strain vph1, hits give low values 0.948 | S. cerevisiae deletion strains, locus YOR290C, strain snf2, hits give low values 0.949 | S. cerevisiae deletion strains, locus YOR316C, strain cot1, hits give low values 0.983 | S. cerevisiae deletion strains, locus YPL051W, strain arl3, hits give low values 0.981 | S. cerevisiae deletion strains, locus YPL055C, strain LGE1, hits give low values 0.985 | S. cerevisiae deletion strains, locus YPL078C, strain atp4, hits give low values 0.988 | S. cerevisiae deletion strains, locus YPL106C, strain sse1, hits give low values 0.944 | S. cerevisiae deletion strains, locus YPL240C, strain hsp82, hits give low values 0.969 | S. cerevisiae deletion strains, locus YPL241C, strain CIN2, hits give low values 0.983 | S. cerevisiae deletion strains, locus YPL256C, strain CLN2, hits give low values 1.04 | S. cerevisiae deletion strains, locus YPR119W, strain clb2, hits give low values 0.987 | S. cerevisiae deletion strains, locus YPR141C, strain kar3, hits give low values 0.959 | S. cerevisiae deletion strains, locus YPR163C, strain tif3, hits give low values 0.972 | S. cerevisiae deletion strains, locus YPR167C, strain met16, hits give low values 0.971 | S. cerevisiae deletion strains, strain wtn01, hits give low values 0.985 | S. cerevisiae strains, strain wild type, hits give low values 0.985
